# This is part of a sample that, as a whole, favours compounds with a hit. Of some 79,000 tested, about 15% had one in any assay. Activity calls are given as the source filed them. No stated cut-off is given here; in the data, active means growth inhibition above about 70%; inactive means the rest.
# Test: NCI Yeast Anticancer Drug Screen. Data for the rad50 strain (AID 155);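 further: 0% = growth of vehicle-only cultures of the same strain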
# Settings: S. cerevisiae rad50 strain growth inhibition; at 50.0 µM; active compounds read high
# Summary of the method: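 Readout: growth inhibition relative to vehicle-treated cultures. Compound exposure was carried out in a genetically defined yeast strain deficient in DNA damage repair.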
row,SMILES,growth inhibition
1,O=C1c2ccccc2C(=O)c2sc(Nc3cc(Cl)ccc3Cl)nc21,82.3% (active)
2,OCC(c1ccccc1)c1ccccc1,77.8% (active)
3,CN(C)c1nc(=NCc2ccco2)ss1,1.8% (inactive)
4,C/C=C\C=N\NC(N)=S,8.9% (inactive)
5,O=C(/C=N/O)c1c(-c2ccccc2)[nH]c(-c2ccccc2)c1-c1ccccc1,94.2% (active)
6,Cc1c2ccccc2c(CO)c2cc(F)c3ccccc3c12,71.5% (active)
7,O=C(O)Cc1cccc2c(=O)c3cccc([N+](=O)[O-])c3[nH]c12,74.6% (active)
8,Cc1ccc(SC2=C(N(C)C)C(=O)c3ccccc3C2=O)cc1,96% (active)
9,O=C1C(Cl)=C(Cl)C(=O)c2cc(Cl)c(Cl)cc21,83.9% (active)
10,CC1=C(C2CO2)C(=O)C(C)=C(C2CO2)C1=O (stereo not given),99.6% (active)
11,CCc1cc(CC)c(-c2ccco2)c(COC(=O)NC)c1,95.4% (active)
12,COC(=O)C(=O)N(c1cc(C)ccc1C)c1cc(C)ccc1C,96.2% (active)
13,COC1=CC(=O)c2c(O)c3c(c(O)c2C1=O)C=C(C)OC3O (stereo not given),85.5% (active)
14,O=[N+]([O-])c1ccccc1NCCO,-10.2% (inactive)
15,CCCCCCCCCCCCCCCC[N+](C)(C)CC(=O)O,-12.2% (inactive)
16,S=C(SSSSC(=S)N1CCCCC1)N1CCCCC1,66.8% (inactive)
17,COC(O)C12OC3CO[Si](C(C)C)(C(C)C)O[Si](C(C)C)(C(C)C)OC3C1Oc1nc(=O)ccn12 (stereo not given),88.7% (active)
18,O=C(O)c1ccccc1C(c1ccccc1)c1ccccc1,44.4% (inactive)
19,OC(OC/C(I)=C(/I)COC(O)C(Cl)(Cl)Cl)C(Cl)(Cl)Cl (stereo not given),97.2% (active)
20,COC(C)(C)[C@@H]1CCCN1C1=C(C)C(=O)OC1,46.6% (inactive)

row,SMILES,growth inhibition
1,COc1ccc(-c2nc(C)[nH]c(=O)c2Cc2c(O)ccc3ccccc23)cc1,98.5% (active)
2,C1CCC(CCNCCC2CCCCC2)CC1,99% (active)
3,CC1=C(C)C1[N+](=O)[O-],78% (active)
4,COc1ccc2c(c1)OC(c1ccccc1O)CC2=O (stereo not given),55.9% (inactive)
5,CCN(CC)c1ccc(NC(CC(O)c2ccccc2)c2ccccc2)cc1 (stereo not given),-24% (inactive)
6,COc1cc(/C=C/C(=O)c2ccc3ccccc3c2)cc(OC)c1OC,7.75% (inactive)
7,C=CC(=C)OC,10.4% (inactive)
8,O=C1OC(=O)c2ccc([N+](=O)[O-])c3cccc1c23,70.4% (active)
9,CCCOC(=O)CSC#N,97.9% (active)
10,CCCCN(CCCC)CCCCCCNc1cc(OC)cc2cccnc12,98.2% (active)
11,CN1C(Cl)=NS(=O)(=O)c2ccccc21,-23% (inactive)
12,COc1cc(C(=O)CBr)c2ccc(Cl)cc2n1,84.8% (active)
13,CCCCCCCCCCCCCCCC(=O)N(CCCN(CC)CC)C(C)CCCN(CC)CC (stereo not given),60.1% (inactive)
14,CC1(c2ccccc2)OC1C(=O)N(c1ccccc1)c1ccccc1 (stereo not given),95.8% (active)
15,CCCCCCCNC1CCCc2cc(OC)ccc21 (stereo not given),85.5% (active)
16,Cc1ccc(S(=O)(=O)NCCSCCSCCNS(=O)(=O)c2ccc(C)cc2)cc1,55.4% (inactive)
17,COc1ccc(C2C3CCCC(C(c4ccc(OC)cc4)N2C)C32NC(=O)NC2=O)cc1 (stereo not given),97.2% (active)
18,CC(C)OC1=C(Cl)C(=O)c2c(cccc2[N+](=O)[O-])C1=O,26.8% (inactive)
19,COC(=O)c1nnn(-c2ccc(Cl)cc2Cl)c1C(=O)c1ccc(Cl)c(Cl)c1,98.3% (active)
20,O=Cc1cc2c(s1)C(=O)c1sccc1C2=O,88.8% (active)

# Test: NCI Yeast Anticancer Drug Screen. Data for the mec2-1 strain (AID 157)
# Settings: S. cerevisiae mec2-1 strain, at 5.0 µM (retest, dose inferred, filed as 0.5), active compounds read high
# Summary of the method: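 Cells of the genetically defined mec2-1 yeast strain are incubated with test compound. Inhibition of growth is calculated against vehicle-treated controls.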
row,SMILES,growth inhibition
1,O=C1c2ccccc2C(=O)c2sc(Nc3cc(Cl)ccc3Cl)nc21,72% (active)
2,OCC(c1ccccc1)c1ccccc1,2% (inactive)
3,CN(C)c1nc(=NCc2ccco2)ss1,17% (inactive)
4,C/C=C\C=N\NC(N)=S,-3% (inactive)
5,O=C(/C=N/O)c1c(-c2ccccc2)[nH]c(-c2ccccc2)c1-c1ccccc1,5% (inactive)
6,Cc1c2ccccc2c(CO)c2cc(F)c3ccccc3c12,95% (active)
7,O=C(O)Cc1cccc2c(=O)c3cccc([N+](=O)[O-])c3[nH]c12,24% (inactive)
8,Cc1ccc(SC2=C(N(C)C)C(=O)c3ccccc3C2=O)cc1,-13% (inactive)
9,O=C1C(Cl)=C(Cl)C(=O)c2cc(Cl)c(Cl)cc21,89% (active)
10,CC1=C(C2CO2)C(=O)C(C)=C(C2CO2)C1=O (stereo not given),40% (inactive)
11,CCc1cc(CC)c(-c2ccco2)c(COC(=O)NC)c1,-3% (inactive)
12,COC(=O)C(=O)N(c1cc(C)ccc1C)c1cc(C)ccc1C,1% (inactive)
13,COC1=CC(=O)c2c(O)c3c(c(O)c2C1=O)C=C(C)OC3O (stereo not given),-2% (inactive)
14,O=[N+]([O-])c1ccccc1NCCO,3% (inactive)
15,CCCCCCCCCCCCCCCC[N+](C)(C)CC(=O)O,7% (inactive)
16,S=C(SSSSC(=S)N1CCCCC1)N1CCCCC1,39% (inactive)
17,COC(O)C12OC3CO[Si](C(C)C)(C(C)C)O[Si](C(C)C)(C(C)C)OC3C1Oc1nc(=O)ccn12 (stereo not given),13% (inactive)
18,O=C(O)c1ccccc1C(c1ccccc1)c1ccccc1,-8% (inactive)
19,OC(OC/C(I)=C(/I)COC(O)C(Cl)(Cl)Cl)C(Cl)(Cl)Cl (stereo not given),34% (inactive)
20,COC(C)(C)[C@@H]1CCCN1C1=C(C)C(=O)OC1,85% (active)

row,SMILES,growth inhibition
1,COc1ccc(-c2nc(C)[nH]c(=O)c2Cc2c(O)ccc3ccccc23)cc1,-4% (inactive)
2,C1CCC(CCNCCC2CCCCC2)CC1,-15% (inactive)
3,CC1=C(C)C1[N+](=O)[O-],35% (inactive)
4,COc1ccc2c(c1)OC(c1ccccc1O)CC2=O (stereo not given),-44% (inactive)
5,CCN(CC)c1ccc(NC(CC(O)c2ccccc2)c2ccccc2)cc1 (stereo not given),-3% (inactive)
6,COc1cc(/C=C/C(=O)c2ccc3ccccc3c2)cc(OC)c1OC,49% (inactive)
7,C=CC(=C)OC,-8% (inactive)
8,O=C1OC(=O)c2ccc([N+](=O)[O-])c3cccc1c23,2% (inactive)
9,CCCOC(=O)CSC#N,33% (inactive)
10,CCCCN(CCCC)CCCCCCNc1cc(OC)cc2cccnc12,1% (inactive)
11,CN1C(Cl)=NS(=O)(=O)c2ccccc21,14% (inactive)
12,COc1cc(C(=O)CBr)c2ccc(Cl)cc2n1,90% (active)
13,CCCCCCCCCCCCCCCC(=O)N(CCCN(CC)CC)C(C)CCCN(CC)CC (stereo not given),28% (inactive)
14,CC1(c2ccccc2)OC1C(=O)N(c1ccccc1)c1ccccc1 (stereo not given),18% (inactive)
15,CCCCCCCNC1CCCc2cc(OC)ccc21 (stereo not given),22% (inactive)
16,Cc1ccc(S(=O)(=O)NCCSCCSCCNS(=O)(=O)c2ccc(C)cc2)cc1,-2% (inactive)
17,COc1ccc(C2C3CCCC(C(c4ccc(OC)cc4)N2C)C32NC(=O)NC2=O)cc1 (stereo not given),25% (inactive)
18,CC(C)OC1=C(Cl)C(=O)c2c(cccc2[N+](=O)[O-])C1=O,38% (inactive)
19,COC(=O)c1nnn(-c2ccc(Cl)cc2Cl)c1C(=O)c1ccc(Cl)c(Cl)c1,2% (inactive)
20,O=Cc1cc2c(s1)C(=O)c1sccc1C2=O,96% (active)
